Sampled rows, rich in hits. Any-hit rate of the full collection: about 2.6%.
S1P1 agonist = activates the human S1P1 receptor; S1P1 agonist cell-based reporter assay; P21453; hit rate 1.5% among 16,000; AID 1044; activation, % at 4.5 µM; in the data active = activation above about 80%
TLR4 MyD88 blk = inhibitors of human TLR4-MyD88 binding | AID 811 | Cell-based TLR4-MyD88 binding inhibition assay | hit rate 0.06% among 16,000 | inhibition, % at 10 µM; in the data active = inhibition above about 45%
Target sequence (O00206 whole entry, looked up): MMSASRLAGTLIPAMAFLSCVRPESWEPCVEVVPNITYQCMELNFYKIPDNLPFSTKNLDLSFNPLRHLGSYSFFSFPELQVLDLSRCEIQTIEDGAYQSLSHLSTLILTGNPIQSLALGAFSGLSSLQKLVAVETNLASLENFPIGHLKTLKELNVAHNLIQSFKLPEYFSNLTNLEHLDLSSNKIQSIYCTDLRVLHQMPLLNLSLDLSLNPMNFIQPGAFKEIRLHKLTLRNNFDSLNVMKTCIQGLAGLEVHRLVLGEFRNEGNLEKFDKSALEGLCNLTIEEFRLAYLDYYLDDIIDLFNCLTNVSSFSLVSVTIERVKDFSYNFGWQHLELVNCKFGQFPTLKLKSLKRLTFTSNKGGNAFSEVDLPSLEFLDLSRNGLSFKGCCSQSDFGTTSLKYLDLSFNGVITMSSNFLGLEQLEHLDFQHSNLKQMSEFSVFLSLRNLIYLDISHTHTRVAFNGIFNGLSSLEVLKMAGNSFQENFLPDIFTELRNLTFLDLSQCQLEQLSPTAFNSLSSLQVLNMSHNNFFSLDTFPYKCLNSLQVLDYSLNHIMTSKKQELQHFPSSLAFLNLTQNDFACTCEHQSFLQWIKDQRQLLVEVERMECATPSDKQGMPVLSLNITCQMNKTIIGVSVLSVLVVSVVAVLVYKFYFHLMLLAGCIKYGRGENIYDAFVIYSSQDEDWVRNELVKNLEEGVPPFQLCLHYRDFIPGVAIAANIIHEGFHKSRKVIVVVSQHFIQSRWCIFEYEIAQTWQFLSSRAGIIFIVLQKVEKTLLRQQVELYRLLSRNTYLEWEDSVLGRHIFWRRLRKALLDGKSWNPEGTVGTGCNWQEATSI
OPRK1 antag MB = blocks the human kappa opioid receptor, Maybridge compounds | inhibition, % at 9 µM | OPRK1 cells, antagonist mode, fluorescence readout | hit rate 0.4% among 16,000 | P41145 | AID 652031; in the data active = inhibition above about 50%
rat GALR2 ag = activates the rat galanin receptor 2 | activation, % at 10 µM | O08726 | hit rate 0.5% among 16,000 | AID 833 | cell-based GALR2 agonist screen; in the data active = activation above about 15%
* marks the source's active call; other numbers are inactive results; / = no result given.

SMILES	S1P1 agonist	TLR4 MyD88 blk	OPRK1 antag MB	rat GALR2 ag
CC(C)(CC(=O)O)CC(=O)Nc1ccccc1N1CCOCC1	-7	-1	23	-7
CSc1sc(C(=O)NNC(=O)Nc2ccc(Cl)cc2)c2c1C1(CCC2)SCCS1	-13	-8	-20	-7
Cc1ccc(-c2cc(Cc3ccncc3)c(=O)[nH]n2)cc1	-16	-11	-10	-5
N#C/C(N=Cc1ccc(Cl)cc1)=C(\C#N)NC(=O)Nc1ccc(OC(F)(F)F)cc1	100*	5	23	-13
Cc1cc(N=Nc2cccc(C(F)(F)F)c2)ccc1N	101*	-1	28	-12
O=C(Nc1ccc(-c2cnco2)cc1)c1csc([N+](=O)[O-])c1	105*	6	3	-1
O=C(NNC(=O)C(F)(F)F)c1ccc[nH]1	-1	-2	52*	-5
COc1c(Cl)cc(Cl)cc1-c1csc(NC(=O)C(Cl)(Cl)Cl)n1	89*	-8	0	-8
Cc1c(-c2nc(-c3ccc([N+](=O)[O-])o3)no2)n(C)oc1=O	-11	2	4	-11
N#C/C(=C\Nc1cccnc1)S(=O)(=O)c1ccc(Cl)cc1	-14	8	1	-6
O=C(Nc1ccc(Cl)cc1)c1csc([N+](=O)[O-])c1	12	0	14	-6
FC(F)(F)c1cc(-c2ccc(-c3ccn[nH]3)o2)cc(C(F)(F)F)c1	102*	2	-1	1
Cc1csc2ncnc(NCCc3ccc(Cl)cc3)c12	102*	-2	-6	-8
Cc1cc(C(=O)Nc2nc3ccc(Cl)cc3s2)nn1C	103*	10	1	-4
CC(C)(C)CN/C(C#N)=C(\N)C#N	106*	13	3	3
N#C/C(=N\Nc1cccc(C(F)(F)F)c1)S(=O)(=O)c1ccsc1	97*	-8	-2	-10
O=[N+]([O-])c1ccccc1SCc1csc2ccccc12	98*	-9	-20	-6
O=S(=O)(Cc1ccc(F)cc1)Cc1noc(C2CCC2)n1	-6	0	-7	-6
CCOC(=O)C(=CNc1cc(C(F)(F)F)ccc1N1CCC(C(=O)OCC)CC1)C(=O)OCC	-36	-8	-2	-7
FC(F)(F)c1cc(-c2nsc(N3CCOCC3)n2)cc(C(F)(F)F)c1	27	-1	9	22*
Brc1ccc(-c2csc(Nc3ccncc3)n2)cc1	65	24	68*	-7
Clc1ccc2c(Nc3ccc4c(c3)OCO4)ccnc2c1	25	/	51*	-6
COC(=O)c1cc(NC(=S)NC(=O)c2ccccc2)ccc1N1CCOCC1	88*	6	9	-5
CSc1sc(C(=O)NC(=O)Nc2ccc(Cl)cc2)c2c1-c1nocc1CC2	108*	-3	68*	-3
O=C1c2ccccc2S(=O)(=O)N1CCS(=O)(=O)c1ccc(Cl)cc1Cl	91*	/	-19	-2
SMILES	S1P1 agonist	TLR4 MyD88 blk	OPRK1 antag MB	rat GALR2 ag
O=C(/C=C/c1ccsc1)Nc1cc(C(F)(F)F)cc(C(F)(F)F)c1	6	5	13	-10
CC(=O)Nc1ccc(NC(=O)Nc2ccccc2)cc1	-2	-2	0	-7
Cc1c(NCN2C(=O)CCC2=O)cc2c(c1[N+](=O)[O-])C(C)(C)CC2(C)C	81*	-5	-2	-10
O=C1OC(c2ccccc2)=N/C1=C/c1ccc(-c2cccs2)s1	0	4	4	-2
O=[N+]([O-])c1cc(C(F)(F)F)cc([N+](=O)[O-])c1N1CCSCC1	99*	6	-18	-5
N#Cc1cccc(NCCN2CCNC2=O)n1	-5	-3	14	47*
CCOC(=O)c1cc(N2C(=O)c3ccccc3C2=O)ccc1N1CCCCC1	-1	3	-17	-10
COc1cc(N2CCCC2)c([N+](=O)[O-])cc1[N+](=O)[O-]	6	-2	6	-5
Cn1c(=O)c2c(nc(N=Nc3c(O)[nH]c4cc(Br)ccc34)n2C)n(C)c1=O	15	9	-37	-6
N#C/C(=C\c1cccs1)C(=O)N1CCOCC1	100*	4	12	-7
O=C1CNC(=S)N1Cc1ccccn1	-8	5	7	-4
CN(C=C(C#N)C#N)C[C@@H](O)[C@H](O)[C@@H](O)[C@@H](O)CO	-5	-4	17	-5
O=C(NC1CCN(C(=O)c2cccs2)CC1)C1CCCCC1	8	5	-7	-4
COc1ccc(S(=O)(=O)NCCSc2cc(C(F)(F)F)nc3ccccc23)cc1	-28	1	-6	-7
COC(=O)c1cc(NC(=O)c2c(-c3c(Cl)cccc3Cl)noc2C)ccc1N1CCOCC1	-1	0	25	-5
CCCc1c(C(=O)Nc2ccc3ccccc3n2)cnn1-c1ccccc1	96*	1	-8	-6
N#Cc1cccc(C(=O)Cc2cccc(Cl)c2)c1	-1	5	5	-2
O=C(Nc1ccccc1)Nc1nnc(C(F)(F)F)s1	109*	-25	32	-13
O=C1c2ccccc2S(=O)(=O)N1CC1CC1	-15	-3	10	-9
CC(=O)c1sc(-c2ccccc2)cc1NC(=O)c1ccccc1	-4	6	11	-9
CCCNc1c(NCCC)c(=O)c1=O	-16	-1	14	-7
Cc1nc(C)c(S(=O)(=O)NCc2c(-c3ccccc3)noc2C)s1	6	-16	-13	-6
Cc1csc2ncnc(NNC(=O)c3ccc(Cl)cc3)c12	35	1	-13	-11
O=S(=O)(Nc1cc(C(F)(F)F)ccc1F)c1cc(C(F)(F)F)ccc1Cl	85*	-9	14	-3
CCn1c2ccccc2c2cc(N3C(=O)C=CC3=O)ccc21	110*	19	0	-9
SMILES	S1P1 agonist	TLR4 MyD88 blk	OPRK1 antag MB	rat GALR2 ag
O=C1CCC2=C(CCCC2)N1c1ccccc1	2	45*	8	-8
O=S(=O)(c1cc(Br)c(Br)s1)N1CCCCC1	34	4	16	-4
Cc1onc(-c2ccccc2)c1CNS(=O)(=O)c1cnn(-c2ccccc2)c1C	8	4	106*	-12
COc1ccc(C(=O)N/N=C(/C(=O)O)c2ccccc2)cc1	-11	5	9	-3
CSc1nc(/C=N/c2nc(C)cc(C)n2)c(O)n1Cc1cccc(Cl)c1	103*	2	-19	-4
COc1ccc(Nc2ncnc(-n3cccc3)n2)c(OC)c1	-17	-9	3	-6
N#C/C(=C\c1ccc(C#Cc2ccccc2)s1)C(=O)c1ccco1	13	5	-6	16*
Brc1ccc(-n2cccc2)nc1	86*	2	-7	-9
O=C(Nc1ccc(-c2nc3ccccc3s2)cc1)c1ccc2c(c1)CCO2	-18	-24	1	7
CNC(=S)NNC(=O)c1ccco1	-2	0	5	-7
Cc1nnsc1C(=O)NCc1cc(F)cc2c1OCOC2	4	5	12	-3
CC(=NCCc1ccccc1)C1CCOC1=O (stereo not drawn)	114*	8	-11	0
Clc1ccc(COc2ccc(-c3noc(C4CC4)n3)cc2)cc1	101*	0	0	-8
CC(C)c1ccc(NC(=O)CSc2nnc(CSc3cccs3)n2C)cc1	-11	-1	0	-3
Cn1c(-c2ccccn2)n[nH]c1=S	88*	3	-15	-10
CCOC(=O)c1sc(-c2ncc(C(F)(F)F)cc2OCC)nc1C	4	3	-18	-2
C/C(=N\O)c1ccc(Sc2ccccc2)cc1	-1	6	21	-7
COc1ccc(C(=O)NC(=Nc2c(C)cccc2C)SC)cc1	101*	3	2	-10
CSc1nnc(-c2sc3nc(C)cc(C)c3c2N)n1Cc1ccccc1	5	-5	-15	29*
CN(C)Nc1ccc([N+](=O)[O-])c(NN(C)C)c1C#N	81*	8	-21	-5
Cc1ccc(S(=O)(=O)OCC23C=CC(CC2)CC3)cc1	56	12	-11	-8
